Measured values taken from PubChem BioAssay (NCI).
Compounds without any hit were thinned out: in the full panel of roughly 83,000, 20% have a hit.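 Testing used 96-well plates and a 48-hour single-concentration exposure. Example: -40 means 40% of the starting cells died.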 Values without a mark were called inactive. Active and inactive are the calls of the source. Rule for the calls: active = growth percent below 10; inactive = the rest.

Tests used:
Test in all cases: NCI-60 one-dose screen, 48 h (100 = growth as untreated, 0 = no growth, -100 = all killed)
Conditions in all cases: 10 µM unless noted
[1] = test system: NCI-H23 lung
[2] = test system: NCI-H226 lung
[3] = test system: NCI-H322M lung
[4] = test system: HOP-62 NSCLC
[5] = test system: NCI-H460 lung
[6] = test system: HOP-92 NSCLC
[7] = test system: NCI-H522 lung
[8] = test system: A549/ATCC NSCLC
[9] = test system: 786-0 renal
[10] = test system: COLO 205 colon

| SMILES | growth [1] | growth [2] | growth [3] | growth [4] | growth [5] | growth [6] | growth [7] | growth [8] | growth [9] | growth [10] |
| --- | --- | --- | --- | --- | --- | --- | --- | --- | --- | --- |
| Cc1c2cnccc2c(C)c2c1c1cc(C#N)ccc1n2C | -37.4% (active) | -18.6% (active) | -16% (active) | -25.5% (active) | -19.7% (active) | -12.1% (active) | -71% (active) | -19.8% (active) | -16.1% (active) | -37.2% (active) |
| O=S(=O)(Nc1cc(F)cc(Cl)c1)c1ccc(-c2cnc(C3CC3)o2)cc1 | 44% | 43% | 44.5% | 40.5% | 20.7% | 26.7% | 1.55% (active) | 47.3% | 30.7% | 24.3% |
| O=CN1N=C(c2cccc(Nc3ccnc4cc(Cl)ccc34)c2)CC1c1ccccc1 (stereo not given) | 4.34% (active) | 38.3% | 71.8% | 37.2% | 7.29% (active) | 18.9% | -25.8% (active) | 21.3% | 18.9% | -40.9% (active) |
| Nc1nc(N)c(-c2ccc(Cl)c(Cl)c2)c(CBr)n1 | 78.3% | 93.3% | 78.4% | 102% | 25.7% | 99% | 9.79% (active) | 27% | 52% | 76.6% |
| O=C1C(=O)N(Cc2ccc(-c3ccccc3)cc2)c2ccc(OC(F)(F)F)cc21 | 41.4% | 73.6% | 102% | 37.5% | 83.3% | 60.8% | 31.1% | 92.9% | 41.6% | 82.7% |
| Cn1c(=O)c2nc(/C=C/c3ccccc3)c(=O)[nH]c2n(C)c1=S | 100% | 101% | 99.7% | 100% | 103% | 98.1% | 102% | 107% | 99.8% | 121% |
| N#Cc1nc(-c2ccc(F)cc2)oc1S(=O)(=O)N1CCOCC1 | 70.3% | 81.7% | 102% | 101% | 107% | 94.6% | -33.8% (active) | 107% | 87.6% | -36.4% (active) |
| Cc1ccc(C2=Nc3c(N)ncnc3NC(c3cccc(Nc4ccnc5cc(C(F)(F)F)ccc45)c3)C2)cc1 (stereo not given) | 44.3% | 59.8% | 67.2% | 41.1% | 21.2% | 2.86% (active) | 30.6% | 24.6% | 42.6% | 9.89% (active) |
| N#Cc1c(-c2ccccc2)[nH]c2ncc(-c3ccccc3)n2c1=O | 76.9% | 86.3% | 88.6% | 75.6% | 91.1% | 80.7% | 76.9% | 90.6% | 92.3% | 94.7% |
| CCOc1ccc(NC(=O)CSc2oc(-c3ccccc3)nc2S(=O)(=O)c2ccc(C)cc2)cc1 | 67.4% | -18.8% (active) | 61.1% | 53.9% | 35.9% | 46.4% | 83.8% | 41.1% | 66.1% | 81.8% |
| O=C(CSc1nc2ccc([N+](=O)[O-])cc2[nH]1)Nc1ccc([N+](=O)[O-])cc1 | 0.139% (active) | 6.55% (active) | 43.9% | 36.2% | 15.4% | -26.8% (active) | -3.09% (active) | 24.4% | 24.1% | 21.4% |
| COc1cc(C2CC(c3ccc(Nc4nc(Nc5ccc(Cl)cc5)nc(Nc5ccc(Cl)cc5)n4)cc3)=NN2C(C)=O)cc(OC)c1OC (stereo not given) | 83.3% | 104% | 106% | 105% | 106% | -3.51% (active) | 86.8% | 91.1% | 90.6% | 97.9% |
| COC1=CC(c2ccc[nH]2)=N/C1=C\c1[nH]c(C)c(C(=O)OC(C)C)c1C | -43.4% (active) | -27.4% (active) | -28.2% (active) | -21.4% (active) | 0.0375% (active) | -33% (active) | -58.2% (active) | -21.2% (active) | -41.9% (active) | -80.5% (active) |
| COc1ccc(OC)c(/C=N/Nc2ncnc3c2c(C)nn3C)c1 | 106% | 92.6% | 114% | 92% | 106% | 96.2% | 93.8% | 104% | 102% | 102% |
| C1CCC([PH+](C2CCCCC2)C2CCCCC2[PH+](C2CCCCC2)C2CCCCC2)CC1.[Au].[CH-]1CCCCC1C1CCCC[N-]1 (stereo not given) | -31% (active) | -35.1% (active) | -52% (active) | -39.9% (active) | -69.8% (active) | -38.5% (active) | -51% (active) | -56.8% (active) | -64.6% (active) | -62% (active) |
| NC(=O)c1c(NC(=O)c2ccc3ccccc3c2)sc2c1CCC(=O)C2 | 35.4% | 91.8% | 94.9% | 99.9% | 92.6% | 83.6% | 10.5% | 95.5% | 99.6% | 58.4% |
| COc1ccc(Nc2ncc(Br)c(NCCCNC(=O)C3CCCC3)n2)cc1 | 30.3% | 28.5% | 58.5% | 22.4% | 23.6% | 26% | 65.7% | 38.9% | 36.3% | 21.6% |
| CC1=NC2=Nn3c(c4cnn(-c5ccccc5)c4n/c3=N\N)NN2C(c2ccccc2)=C1 | 87.5% | 90.7% | 87.6% | 96.1% | 88.5% | 74.3% | 89% | 96% | 104% | 107% |
| CCOc1nc(-c2ccccc2)cc2c(O)c(C(=O)N/N=C/c3ccccc3)[nH]c(=O)c12 | 111% | 106% | 128% | 115% | 114% | 107% | 74.4% | 114% | 112% | 111% |
| [O-]/[N+](=C\c1ccc(-n2cc(Cc3ccccc3Cc3cn(-c4ccc(/C=[N+](/[O-])c5ccccc5)cc4)nn3)nn2)cc1)c1ccccc1 | 94.7% | 101% | 93.3% | 100% | 108% | 112% | 97% | 105% | 97.5% | 107% |
| Cn1cc(-c2csc(-c3c[nH]c4ccccc34)n2)c2cnccc21 | 85.5% | 87.7% | 90.2% | 8.92% (active) | -17.7% (active) | 72.7% | -39.6% (active) | 18% | -87% (active) | -37.3% (active) |
